Assay [1] has as its target Tyrosine-protein kinase CSK (Homo sapiens) (UniProt P41240). To be noted: at 1 µM.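 Also: each value is an averaged inhibition reading.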
The target in assay [2] is T1, Discoidin domain-containing receptor 2 (Homo sapiens) (UniProt Q16832).
T1 sequence (whole entry): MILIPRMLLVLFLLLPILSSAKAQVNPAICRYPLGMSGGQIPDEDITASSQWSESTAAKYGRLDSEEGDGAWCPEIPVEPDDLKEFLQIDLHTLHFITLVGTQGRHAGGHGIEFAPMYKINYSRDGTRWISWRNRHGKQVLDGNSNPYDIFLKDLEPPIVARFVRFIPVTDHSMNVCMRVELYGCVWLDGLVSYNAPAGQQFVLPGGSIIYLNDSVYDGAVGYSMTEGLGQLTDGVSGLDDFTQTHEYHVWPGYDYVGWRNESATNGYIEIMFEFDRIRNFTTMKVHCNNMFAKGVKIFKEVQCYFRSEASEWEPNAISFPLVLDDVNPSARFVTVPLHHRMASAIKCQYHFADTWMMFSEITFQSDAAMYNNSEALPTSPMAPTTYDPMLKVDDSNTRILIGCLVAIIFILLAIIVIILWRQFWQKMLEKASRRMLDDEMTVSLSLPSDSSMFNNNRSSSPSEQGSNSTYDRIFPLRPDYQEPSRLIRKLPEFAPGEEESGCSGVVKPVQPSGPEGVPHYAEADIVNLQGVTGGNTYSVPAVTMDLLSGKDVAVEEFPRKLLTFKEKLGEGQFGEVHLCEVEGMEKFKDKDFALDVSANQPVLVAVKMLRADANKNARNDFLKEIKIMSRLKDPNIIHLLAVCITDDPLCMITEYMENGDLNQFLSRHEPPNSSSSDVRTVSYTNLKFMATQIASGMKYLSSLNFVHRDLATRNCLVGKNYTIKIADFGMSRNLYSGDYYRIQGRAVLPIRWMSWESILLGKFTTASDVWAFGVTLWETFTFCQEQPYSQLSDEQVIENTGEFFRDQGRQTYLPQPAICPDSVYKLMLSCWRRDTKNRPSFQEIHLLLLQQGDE
To be noted: at 0.1 µM.

Assay [3] addresses T1, Discoidin domain-containing receptor 2 (Homo sapiens). To be noted: at 1 µM.
Assay [4] deals with Epidermal growth factor receptor (Homo sapiens) (UniProt P00533). To be noted: at 0.1 µM.
Assay [5] shares this target. To be noted: at 1 µM.
In assay [6] the test system is Epidermal growth factor receptor (Homo sapiens), P00533 [L858R]. To be noted: at 0.1 µM.
The test system is the same in assay [7]. To be noted: at 1 µM.
The subject of assay [8] is Epidermal growth factor receptor (Homo sapiens), P00533 [L861Q]. To be noted: at 0.1 µM.
Assay [9] shares this test system. To be noted: at 1 µM.
The subject of assay [10] is Epidermal growth factor receptor (Homo sapiens), P00533 [T790M]. To be noted: at 0.1 µM.
Assay [11] has the same test system. To be noted: at 1 µM.
In assay [12] the test system is Epidermal growth factor receptor (Homo sapiens), P00533 [L858R,T790M]. To be noted: at 0.1 µM.
Assay [13] has the same test system. To be noted: at 1 µM.
For assay [14], the target named is Ephrin type-A receptor 2 (Homo sapiens) (UniProt P29317). To be noted: at 0.1 µM.
Assay [15] shares this target. To be noted: at 1 µM.
The target in assay [16] is T2, Ephrin type-A receptor 3 (Homo sapiens) (UniProt P29320).
T2 sequence (whole entry): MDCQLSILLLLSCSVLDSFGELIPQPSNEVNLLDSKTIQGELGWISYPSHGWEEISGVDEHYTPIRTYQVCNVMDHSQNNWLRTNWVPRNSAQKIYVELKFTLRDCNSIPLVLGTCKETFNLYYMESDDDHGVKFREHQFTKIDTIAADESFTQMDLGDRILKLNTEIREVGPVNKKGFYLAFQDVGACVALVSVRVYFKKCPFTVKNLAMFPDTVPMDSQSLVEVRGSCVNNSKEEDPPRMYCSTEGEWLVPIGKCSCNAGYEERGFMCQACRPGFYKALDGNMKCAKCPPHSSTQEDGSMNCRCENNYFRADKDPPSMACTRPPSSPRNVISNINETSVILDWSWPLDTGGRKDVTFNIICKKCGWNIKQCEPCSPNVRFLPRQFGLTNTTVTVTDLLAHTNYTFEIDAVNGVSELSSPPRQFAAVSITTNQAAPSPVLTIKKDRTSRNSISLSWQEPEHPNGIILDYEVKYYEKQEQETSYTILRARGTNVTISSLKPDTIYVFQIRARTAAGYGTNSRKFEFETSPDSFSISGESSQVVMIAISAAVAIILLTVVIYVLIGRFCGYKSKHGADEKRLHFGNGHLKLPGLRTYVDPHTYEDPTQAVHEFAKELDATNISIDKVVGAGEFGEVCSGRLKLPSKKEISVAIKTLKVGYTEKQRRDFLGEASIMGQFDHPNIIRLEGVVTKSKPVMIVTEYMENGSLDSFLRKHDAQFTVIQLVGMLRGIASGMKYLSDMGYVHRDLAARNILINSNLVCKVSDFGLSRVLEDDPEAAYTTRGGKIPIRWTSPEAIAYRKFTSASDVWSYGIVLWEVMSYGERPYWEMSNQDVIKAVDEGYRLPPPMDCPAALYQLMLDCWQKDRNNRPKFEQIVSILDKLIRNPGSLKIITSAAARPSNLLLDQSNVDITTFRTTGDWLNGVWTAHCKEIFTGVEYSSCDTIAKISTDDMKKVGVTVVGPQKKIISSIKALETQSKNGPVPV
To be noted: at 0.1 µM.

Assay [17] deals with T2, Ephrin type-A receptor 3 (Homo sapiens). To be noted: at 1 µM.
The target of assay [18] is Ephrin type-A receptor 4 (Homo sapiens) (UniProt P54764). To be noted: at 0.1 µM.
The target is the same in assay [19]. To be noted: at 1 µM.
Assay [20] has as its target T3, Ephrin type-B receptor 2 (Homo sapiens) (UniProt P29323).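 Also: reported as mean inhibition of EPHB2, from the GSK PKIS dataset.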
T3 sequence (whole entry): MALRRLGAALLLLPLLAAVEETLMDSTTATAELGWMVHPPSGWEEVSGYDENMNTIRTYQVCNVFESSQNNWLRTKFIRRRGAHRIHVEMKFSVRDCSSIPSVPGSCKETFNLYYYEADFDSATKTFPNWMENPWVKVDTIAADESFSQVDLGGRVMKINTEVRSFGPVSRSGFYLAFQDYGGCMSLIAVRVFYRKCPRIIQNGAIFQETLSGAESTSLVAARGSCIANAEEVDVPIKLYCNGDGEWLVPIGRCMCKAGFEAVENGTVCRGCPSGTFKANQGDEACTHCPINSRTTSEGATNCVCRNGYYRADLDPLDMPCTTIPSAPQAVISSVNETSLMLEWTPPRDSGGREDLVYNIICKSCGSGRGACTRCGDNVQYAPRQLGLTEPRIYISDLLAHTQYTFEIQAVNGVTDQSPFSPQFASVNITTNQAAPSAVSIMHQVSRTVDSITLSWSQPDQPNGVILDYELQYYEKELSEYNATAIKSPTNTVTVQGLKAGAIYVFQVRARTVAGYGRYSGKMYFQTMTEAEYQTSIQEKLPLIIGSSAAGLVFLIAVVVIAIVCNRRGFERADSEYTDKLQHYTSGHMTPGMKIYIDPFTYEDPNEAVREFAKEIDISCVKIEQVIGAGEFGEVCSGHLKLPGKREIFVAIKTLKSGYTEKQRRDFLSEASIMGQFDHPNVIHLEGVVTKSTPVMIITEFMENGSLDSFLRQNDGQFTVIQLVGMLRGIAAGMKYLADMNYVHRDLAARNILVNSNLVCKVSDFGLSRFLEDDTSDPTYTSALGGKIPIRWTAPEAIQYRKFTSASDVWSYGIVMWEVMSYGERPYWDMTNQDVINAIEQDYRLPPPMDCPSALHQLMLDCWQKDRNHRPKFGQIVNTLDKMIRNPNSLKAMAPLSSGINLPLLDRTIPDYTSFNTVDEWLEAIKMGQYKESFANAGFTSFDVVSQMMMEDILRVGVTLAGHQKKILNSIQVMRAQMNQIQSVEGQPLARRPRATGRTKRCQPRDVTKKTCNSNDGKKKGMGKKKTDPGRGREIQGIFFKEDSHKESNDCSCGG
To be noted: at 0.1 µM.

What is called inhibition is the drop in the measured response relative to a control, in per cent.

Chain of Tyrosine-protein kinase CSK (Homo sapiens) (P41240 2-450 limits assumed): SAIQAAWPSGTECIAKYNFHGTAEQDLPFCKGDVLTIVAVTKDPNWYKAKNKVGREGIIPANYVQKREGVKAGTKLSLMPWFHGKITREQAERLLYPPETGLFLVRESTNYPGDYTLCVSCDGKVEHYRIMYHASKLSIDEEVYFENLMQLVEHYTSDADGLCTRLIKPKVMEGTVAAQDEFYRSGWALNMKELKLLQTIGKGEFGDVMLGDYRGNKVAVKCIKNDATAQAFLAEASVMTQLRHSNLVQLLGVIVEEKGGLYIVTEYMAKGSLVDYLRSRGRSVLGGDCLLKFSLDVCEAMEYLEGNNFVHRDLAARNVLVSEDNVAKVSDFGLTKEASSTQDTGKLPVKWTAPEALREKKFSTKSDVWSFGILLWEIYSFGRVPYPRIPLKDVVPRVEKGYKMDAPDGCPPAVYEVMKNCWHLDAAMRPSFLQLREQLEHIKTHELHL
Chain of Ephrin type-A receptor 2 (Homo sapiens) (P29317 whole entry): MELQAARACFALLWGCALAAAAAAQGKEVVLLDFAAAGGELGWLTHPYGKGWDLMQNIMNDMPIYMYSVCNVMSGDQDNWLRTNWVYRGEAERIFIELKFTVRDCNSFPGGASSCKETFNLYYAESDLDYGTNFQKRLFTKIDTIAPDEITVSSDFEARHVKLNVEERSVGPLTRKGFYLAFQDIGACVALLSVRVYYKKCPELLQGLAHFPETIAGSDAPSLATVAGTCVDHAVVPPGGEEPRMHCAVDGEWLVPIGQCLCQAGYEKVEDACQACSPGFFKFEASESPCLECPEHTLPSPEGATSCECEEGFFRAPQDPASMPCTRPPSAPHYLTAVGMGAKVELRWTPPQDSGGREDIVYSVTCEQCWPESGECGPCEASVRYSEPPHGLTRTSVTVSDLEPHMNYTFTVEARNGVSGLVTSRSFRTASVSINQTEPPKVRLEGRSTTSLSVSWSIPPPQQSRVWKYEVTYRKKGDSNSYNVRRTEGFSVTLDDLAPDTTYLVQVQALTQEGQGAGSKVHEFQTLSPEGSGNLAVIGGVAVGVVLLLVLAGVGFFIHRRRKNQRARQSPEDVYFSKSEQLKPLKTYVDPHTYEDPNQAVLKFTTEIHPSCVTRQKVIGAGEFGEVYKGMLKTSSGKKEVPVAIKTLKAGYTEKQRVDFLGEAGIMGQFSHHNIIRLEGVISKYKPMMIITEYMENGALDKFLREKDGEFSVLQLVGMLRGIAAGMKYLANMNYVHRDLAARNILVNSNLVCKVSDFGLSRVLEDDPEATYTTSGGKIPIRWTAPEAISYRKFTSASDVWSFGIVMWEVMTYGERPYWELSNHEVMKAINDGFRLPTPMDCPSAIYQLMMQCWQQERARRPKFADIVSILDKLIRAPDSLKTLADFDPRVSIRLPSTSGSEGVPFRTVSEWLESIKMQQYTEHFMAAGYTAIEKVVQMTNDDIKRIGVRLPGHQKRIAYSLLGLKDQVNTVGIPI
Chain of Epidermal growth factor receptor (Homo sapiens), P00533 [T790M] (P00533 whole entry T790M): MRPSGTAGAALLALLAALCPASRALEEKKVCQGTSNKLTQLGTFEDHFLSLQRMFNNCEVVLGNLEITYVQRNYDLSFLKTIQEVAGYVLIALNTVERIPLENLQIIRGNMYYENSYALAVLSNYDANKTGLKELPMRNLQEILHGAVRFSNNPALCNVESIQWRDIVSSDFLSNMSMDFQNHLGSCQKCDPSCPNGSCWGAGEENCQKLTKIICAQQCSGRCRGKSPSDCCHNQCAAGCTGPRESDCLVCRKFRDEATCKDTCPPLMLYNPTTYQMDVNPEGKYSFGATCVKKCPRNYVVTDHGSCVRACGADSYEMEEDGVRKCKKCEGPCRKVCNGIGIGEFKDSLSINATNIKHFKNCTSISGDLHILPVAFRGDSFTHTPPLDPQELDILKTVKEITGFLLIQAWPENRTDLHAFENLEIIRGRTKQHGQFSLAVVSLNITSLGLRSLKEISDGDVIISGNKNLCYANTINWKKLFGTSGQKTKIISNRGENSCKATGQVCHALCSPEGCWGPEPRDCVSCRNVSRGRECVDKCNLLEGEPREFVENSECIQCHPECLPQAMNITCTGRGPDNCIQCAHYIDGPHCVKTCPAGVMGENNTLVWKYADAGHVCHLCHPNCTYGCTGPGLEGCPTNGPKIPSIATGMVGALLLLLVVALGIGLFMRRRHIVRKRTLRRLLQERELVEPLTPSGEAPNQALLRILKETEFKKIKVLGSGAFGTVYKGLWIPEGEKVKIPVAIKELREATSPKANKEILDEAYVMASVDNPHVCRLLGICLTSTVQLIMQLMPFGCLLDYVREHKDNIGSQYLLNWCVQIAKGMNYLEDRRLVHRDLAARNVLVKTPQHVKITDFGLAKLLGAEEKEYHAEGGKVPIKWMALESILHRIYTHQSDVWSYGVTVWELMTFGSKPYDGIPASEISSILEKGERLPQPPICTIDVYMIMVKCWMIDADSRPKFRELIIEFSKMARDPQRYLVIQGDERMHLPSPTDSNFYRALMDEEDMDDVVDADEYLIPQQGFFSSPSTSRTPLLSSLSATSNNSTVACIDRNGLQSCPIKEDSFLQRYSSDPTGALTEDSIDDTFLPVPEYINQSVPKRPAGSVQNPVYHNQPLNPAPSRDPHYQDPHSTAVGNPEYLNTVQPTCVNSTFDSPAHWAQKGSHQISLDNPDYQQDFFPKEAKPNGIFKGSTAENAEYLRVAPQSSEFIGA
Chain of Ephrin type-A receptor 4 (Homo sapiens) (P54764 whole entry): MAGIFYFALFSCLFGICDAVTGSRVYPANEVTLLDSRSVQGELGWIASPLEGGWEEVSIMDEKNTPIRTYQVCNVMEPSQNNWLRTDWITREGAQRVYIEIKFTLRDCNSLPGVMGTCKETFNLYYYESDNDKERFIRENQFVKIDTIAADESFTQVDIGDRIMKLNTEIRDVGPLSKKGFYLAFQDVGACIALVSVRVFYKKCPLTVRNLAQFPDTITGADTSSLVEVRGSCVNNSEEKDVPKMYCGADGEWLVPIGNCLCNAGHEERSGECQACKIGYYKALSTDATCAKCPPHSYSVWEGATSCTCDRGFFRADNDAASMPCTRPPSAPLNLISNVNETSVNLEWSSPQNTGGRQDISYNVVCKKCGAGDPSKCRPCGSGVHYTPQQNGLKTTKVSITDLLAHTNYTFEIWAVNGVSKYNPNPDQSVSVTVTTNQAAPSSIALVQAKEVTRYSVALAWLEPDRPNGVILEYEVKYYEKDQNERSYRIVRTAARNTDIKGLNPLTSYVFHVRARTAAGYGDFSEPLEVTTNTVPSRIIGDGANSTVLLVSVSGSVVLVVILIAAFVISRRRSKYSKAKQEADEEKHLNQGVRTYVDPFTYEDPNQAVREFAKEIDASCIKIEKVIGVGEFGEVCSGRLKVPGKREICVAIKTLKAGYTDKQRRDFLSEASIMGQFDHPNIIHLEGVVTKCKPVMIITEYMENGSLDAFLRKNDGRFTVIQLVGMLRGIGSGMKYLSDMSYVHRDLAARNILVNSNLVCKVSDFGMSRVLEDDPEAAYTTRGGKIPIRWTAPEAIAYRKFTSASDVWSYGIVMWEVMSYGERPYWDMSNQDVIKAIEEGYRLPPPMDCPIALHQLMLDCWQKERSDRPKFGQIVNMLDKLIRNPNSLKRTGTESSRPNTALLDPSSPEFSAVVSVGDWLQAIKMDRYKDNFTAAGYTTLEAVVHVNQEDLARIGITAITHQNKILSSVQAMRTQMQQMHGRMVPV
Chain of Epidermal growth factor receptor (Homo sapiens), P00533 [L858R] (P00533 whole entry L858R): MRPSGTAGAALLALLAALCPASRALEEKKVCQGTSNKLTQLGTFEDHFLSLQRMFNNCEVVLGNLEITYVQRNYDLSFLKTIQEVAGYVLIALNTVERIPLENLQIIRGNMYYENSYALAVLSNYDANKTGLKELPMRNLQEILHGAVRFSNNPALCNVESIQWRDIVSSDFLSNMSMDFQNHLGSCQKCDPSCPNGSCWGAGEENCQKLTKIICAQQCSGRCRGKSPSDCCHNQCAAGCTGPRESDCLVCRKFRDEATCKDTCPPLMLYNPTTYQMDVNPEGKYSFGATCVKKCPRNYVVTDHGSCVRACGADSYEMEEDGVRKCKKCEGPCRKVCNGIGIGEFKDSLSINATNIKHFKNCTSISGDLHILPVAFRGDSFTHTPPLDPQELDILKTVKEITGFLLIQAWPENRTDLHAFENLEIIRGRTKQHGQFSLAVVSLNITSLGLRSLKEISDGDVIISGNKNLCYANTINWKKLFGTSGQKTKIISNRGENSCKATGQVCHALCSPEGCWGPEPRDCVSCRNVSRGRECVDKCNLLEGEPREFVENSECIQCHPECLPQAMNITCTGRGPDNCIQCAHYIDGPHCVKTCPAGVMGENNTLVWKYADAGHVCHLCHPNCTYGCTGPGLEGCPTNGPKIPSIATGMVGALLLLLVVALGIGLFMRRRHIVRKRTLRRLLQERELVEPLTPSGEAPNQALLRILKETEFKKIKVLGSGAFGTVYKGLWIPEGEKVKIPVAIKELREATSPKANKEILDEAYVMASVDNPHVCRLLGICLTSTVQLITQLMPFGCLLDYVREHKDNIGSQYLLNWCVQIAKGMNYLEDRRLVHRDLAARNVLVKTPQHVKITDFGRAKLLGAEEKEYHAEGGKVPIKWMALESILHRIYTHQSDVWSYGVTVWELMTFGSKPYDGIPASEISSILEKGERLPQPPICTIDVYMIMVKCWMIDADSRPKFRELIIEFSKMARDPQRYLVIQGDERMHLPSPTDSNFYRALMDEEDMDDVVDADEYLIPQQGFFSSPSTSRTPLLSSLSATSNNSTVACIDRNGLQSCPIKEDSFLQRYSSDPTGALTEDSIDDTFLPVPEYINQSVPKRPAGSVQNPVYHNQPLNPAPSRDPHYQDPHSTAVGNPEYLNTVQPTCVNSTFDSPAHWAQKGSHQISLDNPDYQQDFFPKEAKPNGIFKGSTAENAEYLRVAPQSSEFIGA

As for `CCC(=O)Nc1ccc(C)c(-c2ccc(C(=O)NCC3CC3)cc2)c1`, the inhibition is 4.34% in assay [1]; 1.85% in assay [2]; 2.57% in assay [3]; 6.56% in assay [4]; 6.12% in [5]; 2.49% in [6]. Further, the inhibition in assay [7] is 5.47%; in assay [8], 3.28%; in assay [9], 4.44%; in [10], 0.82%; in assay [11] it was 2.33%; in [12] it was -0.94%. Further, the inhibition is 3.59% in assay [13]; -1.79% in assay [14]; -2.2% in assay [15]; 1.95% in assay [16]; 4.02% in [17]; 6.75% in [18]. Moreover, the inhibition in assay [19] came out at 8.5%; in [20], 6.82%.
Take `CN(c1ccc(NC(=O)Nc2c(Cl)cccc2Cl)cc1)c1ccnc(Nc2cccc(CS(C)(=O)=O)c2)n1`: the inhibition was 19.5% in assay [1]; 11.1% in [2]; 26.9% in assay [3]; 2.38% in [4]; 5.8% in assay [5]; 1.91% in assay [6]. Further, the inhibition in assay [7] was found to be 8.57%; in assay [8] it was 4.35%; in assay [9], 7.45%; in [10], 1.27%; in assay [11] it was 2.21%; in assay [12], 2.48%. Also, the inhibition turned out to be 3.18% in [13]; 3.5% in assay [14]; 7.74% in assay [15]; 7.33% in assay [16]; 7.13% in [17]; 10.6% in assay [18]. For the same compound, the inhibition in assay [19] worked out at 33.8%; in assay [20] it was 4.12%.
With `COc1ccc2cc(-c3c(-c4ccncc4)nc(-c4ccc([S+](C)[O-])cc4C)n3C)ccc2c1` (stereo not given), the inhibition in assay [1] is -1.23%; in assay [2], -2.64%; in [3] it was -4.31%; in assay [4], 2.02%; in [5] it was 7.54%; in assay [6], -1.17%. Besides, the inhibition was 5.96% in assay [7]; -0.12% in assay [8]; 9.44% in assay [9]; -0.7% in assay [10]; 0.13% in assay [11]; -3% in assay [12]. The inhibition in [13] was 3.5%; in assay [14], -1.85%; in [15], -0.23%; in assay [16] it was -1.34%; in [17], -0.2%; in assay [18], -0.17%. The inhibition in assay [19] stood at 18.6%; in assay [20], 1.99%.
Turning to `CN(C)c1ccc2c(c1)/C(=C/Nc1ccc(S(N)(=O)=O)cc1)C(=O)N2`, the inhibition stood at 0.76% in [1]; 1.03% in assay [2]; 2.54% in assay [3]; 9.33% in [4]; 11.9% in [5]; 1.25% in assay [6]. Besides, the inhibition was 5.83% in [7]; 1.24% in assay [8]; 2.51% in assay [9]; 0.31% in [10]; 0.66% in assay [11]; 0.14% in assay [12]. Further, the inhibition in assay [13] was 6.28%; in assay [14], -2.54%; in assay [15] it was -2.52%; in [16] it was 2.63%; in assay [17], 3.13%; in [18] it was -0.17%. Further, the inhibition in assay [19] amounted to 1.13%; in assay [20] it was 3.5%.
